Source: PubChem (National Center for Advancing Translational Sciences (NCATS))
Hits are enriched below; roughly 19% of the tested compounds scored in any of these assays.
DT40 TDP1 no CPT – qHTS for Inhibitors of human tyrosyl-DNA phosphodiesterase 1 (TDP1): qHTS in cells in absence of CPT. DT40 Tdp1-/- hTDP1 cells, no CPT, ATP luminescence, 48 h. Potency, µM (top dose mostly 46.2 µM), without a hit: at the highest dose activity change, negative = growth inhibition, usual class: inhibitors. hit rate 15% among 420,000. AID 686978, 2013; note: potency is the fitted concentration of half-maximal effect; nearly all actives have a fitted effect of over 55% in size
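Growth kinetics read by CellTiter-Glo luminescence after ≥48 hr at 37 °C. Cells: DT40 Tdp1-/- stably carrying human TDP1, 400 per well, compound exposure in the absence of CPT (DMSO vehicle).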
DT40 TDP1 CPT – growth inhibition of DT40 Tdp1-/-;hTDP1 cells with camptothecin (screen for TDP1 inhibitors); chicken DT40 Tdp1-/-;hTDP1 cells + 20 nM CPT, ATP luminescence, 48 h; Potency, µM (doses to about 46.2 µM), without a hit: at the top dose activity change, negative = growth inhibition, most hits filed as inhibitors; hit rate 12% among 420,000; note: potency is the fitted concentration of half-maximal effect; nearly all actives have a fitted effect of over 55% in size
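Chicken DT40 Tdp1-/- cells stably complemented with human TDP1 were seeded at 400 cells/well in medium containing 20 nM camptothecin, exposed to pin-transferred compounds, and grown at 37 °C for at least 48 hr. Viability was read as ATP luminescence.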
HT1080 IDH1KD tx – kills HT-1080 cells with IDH1 knockdown; HT-1080 IDH1 knockdown viability, ATP luminescence, 48 h; Potency, µM (highest dose often 46.1 µM), for the others: at the top dose activity, negative = toxicity, actives largely listed as cytotoxic; hit rate 2% among 360,000; AID 686971;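 note: potency is the fitted concentration of half-maximal effect; 0% = DMSO wells and -100% = cell-free medium wells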
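Viability of IDH1-knockdown HT-1080 fibrosarcoma cells was assessed by CellTiter-Glo after 48 h at 37 °C with titrated compound; concentration-effect curves were classified by fit quality and response size.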
HT1080-NT tox – kills 2HG-producing HT-1080-NT fibrosarcoma cells; HT-1080-NT fibrosarcoma viability, CellTiter-Glo ATP luminescence, 48 h; Potency, µM (series often up to 46.1 µM), for inactives: top-dose activity, negative = less viability, most hits filed as cytotoxic; hit rate 1.6% among 360,000;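 note: NT is the 2HG producing partner of a matched IDH1 knockdown line; potency is the fitted concentration of half-maximal effect; 0% = DMSO-treated cells and -100% = media-only wells without cells; nearly all actives have a fitted effect of over 55% in size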
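A 48-hour cytotoxicity screen used HT-1080-NT cells plated 2 hours before compound delivery. ATP-based CellTiter-Glo luminescence measured viability, normalized to DMSO and no-cell controls.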
IL-1B inflam inh – inflammasome signaling inhibition, IL-1 beta readout; AID 743279; THP-1 LPS/ATP IL-1B secretion, AlphaLISA, 16 h; stronger effect = lower value; hit rate 4.7% among 360,000; activity change, % at 57.5 µM; in the data active = activity change below about -50%; inconclusive = mostly about -30% to -49%
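THP-1 cells pretreated 1 hr with compounds (up to 57.5 uM final), then stimulated with LPS (250 ng/mL final) plus ATP (1.25 mM final); secreted IL-1B measured by AlphaLISA after 16 hr, decreased signal indicating inhibition.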
ELG1 repair inh – blocks ELG1-dependent DNA repair in HEK293T cells. AID 504467. HEK293T ELG1-luciferase reporter, luminescence, 16 h; DNA damage induced by 5-fluorouridine. Potency, µM (series often up to 46.1 µM), for inactives: top-dose activity change, negative = inhibition, most hits filed as inhibitors. hit rate 2.3% among 330,000; note: potency is the fitted concentration of half-maximal effect; nearly all actives have a fitted effect of over 55% in size
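In this reporter screen, reduction of luminescence relative to DMSO vehicle indicated activity. Compounds and 5-fluorouridine were added together to 2,000 cells per well, incubated for 16 hr at 37 °C, then developed with ONE-Glo.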
Starred values were filed as active, the others as inactive; u = inconclusive; x = not tested or not shown. Unless noted, calls come from the whole dose curve; as a rule, active = well fitted curve in the direction sought with a large enough effect; inconclusive = small, poorly fitted or top-dose-only effect, or another doubt; inactive = no such curve, though single readings can be large; an effect the other way counts as inactive or inconclusive. Unless noted, % is set by controls: 0 for no effect and ±100 for the full control effect.

SMILES	DT40 TDP1 no CPT	DT40 TDP1 CPT	HT1080 IDH1KD tx	HT1080-NT tox	IL-1B inflam inh	ELG1 repair inh
COCCNC(=O)C(=O)NCC(c1ccc2c(c1)OCO2)N1CCN(c2ccc(F)cc2)CC1 (stereo not drawn)	1%	-27%	2%	7%	22	5%
COc1ccc(N2CCN(C(=O)CSc3nc4[nH]ncc4c(=O)n3-c3cccc4ccccc34)CC2)cc1	7.3µM*	6.5µM*	-13%	-23%	-51*	u
CN1CCN(c2ccc(-c3cccc(NC(=O)COc4ccccc4)c3)nn2)CC1	21µM*	u	0%	1%	-5	u
Cc1ccc(NCN2C(=O)C(=O)c3ccccc32)nc1	1.3µM*	2.3µM*	-25%	-10%	16	7%
CNc1nc(NC#N)nc(SC)n1	u	21µM*	0%	0%	15	-1%
Cc1cccc(Nc2c(-c3cccs3)nc3nc(C)cc(C)n23)c1	u	26µM*	x	x	x	x
Cc1nc(N)[nH]c(=O)c1CCCNc1ccc(CCCCC2(CCl)OCCO2)cc1	u	18µM*	-15%	u	28	x
COc1ccc(CSc2ccc(S(=O)(=O)N3CCCC3)cn2)cc1F	16µM*	23µM*	-11%	-13%	-13	x
Cc1cc(Br)ccc1OCC(=O)NNC(=O)c1cnccn1	21µM*	u	u	-30%	6	-9%
c1ccc2c(c1)oc1c(Nc3ccc(CN4CCOCC4)cc3)ncnc12	15µM*	u	u	u	u	u
CCn1nnnc1NCc1ccc(N2CCCC2)cc1	u	u	5%	11%	1	0%
CCCCCNC(=O)C1C(=O)Nc2ccccc2C(=O)N1c1ccc(OC)cc1 (stereo not drawn)	u	u	-19%	5%	-14	x
CCOC(=O)N1c2ccccc2C=CC1OCC (stereo not drawn)	x	x	x	x	x	-5%
CCOc1ccc(Nc2nnc(-n3nc(C)cc3C)c3ccccc23)cc1	2%	4%	x	x	x	x
CC(C)Oc1cccc(NC(=O)C2(C)CCN2C(C)C)c1 (stereo not drawn)	u	u	20%	25%	11	x
CC1(C(=O)Nc2ccc3c(c2)OCCO3)CN(S(C)(=O)=O)CC(=O)N1CCCn1ccnc1 (stereo not drawn)	12%	-1%	22%	20%	u	x
CCn1c(=O)c(C(=O)CN(C)Cc2cccc(OC)c2OC)c(N)n(Cc2ccccc2)c1=O	15µM*	u	8%	u	24	u
COc1ccc(-c2cc3nc4c(c(N5CCC6(CC5)OCCO6)n3n2)CCC4)cc1	26µM*	13µM*	-4%	-3%	-13	u
Cc1ccc(OCCN2CCN(c3nc(NCc4ccco4)c4ccccc4n3)CC2)cc1	15µM*	u	-14%	-12%	-60*	-25%
CNC(=O)CN(Cc1ccccc1)S(=O)(=O)c1ccc(Cl)cc1	4%	-9%	-10%	1%	-16	-8%
NC(=S)Nc1cccc2cnccc12	-2%	-1%	5%	2%	34	u
CC(=O)Oc1ccc([C@@H]2COc3c(ccc4c3C=CC(C)(C)O4)C2)c(OC(C)=O)c1	u	u	10%	10%	-1	x
O=C1/C(=C/c2cccnc2)SC(=S)N1NS(=O)(=O)c1ccccc1	-9%	0%	1%	-11%	28	14%
CCOc1cc(C(=O)OCc2cc(=O)n3c(C)csc3n2)cc(OCC)c1OCC	-13%	-11%	x	x	x	x
Cc1nc([N+](=O)[O-])c(SCC(N)=O)n1Cc1ccccc1	u	-2%	12%	7%	-18	3%
SMILES	DT40 TDP1 no CPT	DT40 TDP1 CPT	HT1080 IDH1KD tx	HT1080-NT tox	IL-1B inflam inh	ELG1 repair inh
CN(CC(=O)Nc1ccc(F)cc1)C(=O)c1cn(-c2ccccc2)nc1-c1cccs1	u	u	-2%	-10%	-60*	u
CCOC(=O)c1c(C)oc2c1cc(NS(=O)(=O)c1ccc(C(=O)O)cc1)c1ccccc12	-30%	-9%	-15%	-11%	32	-12%
O=C(CN1CCCC1)NC(c1ccccc1)c1ccccc1	16µM*	21µM*	u	u	-1	13%
Cc1ccc(C(=O)N2CCN(CCc3ccncc3)CC2)cc1	-3%	7%	x	x	x	x
CCOC(=O)CSc1nc2sc3c(c2c(=O)n1C1CCCCC1)CCN(C)C3	29µM*	u	-27%	-24%	7	-3%
CC(C)CN(CCNC(=O)c1cc(=O)[nH]c2ccc(S(=O)(=O)N3CCCCCC3)cc12)CC(C)C	-6%	-23%	x	x	x	x
CCN(CC)S(=O)(=O)c1ccc(NC(=O)c2nn(C)c3c2CSc2ccccc2-3)cc1	18µM*	u	x	x	x	x
CCOC(=O)c1c(NC(=O)c2cc(-c3ccc(OC)c(OC)c3)on2)sc2c1CCCC2	-23%	3%	x	x	x	x
C=CCNc1nc(NCCOC)c2sc(-c3ccccc3)cc2n1	13µM*	u	u	u	-113*	x
CCC(CO)Nc1ccn2nc(-c3ccccc3)cc2n1 (stereo not drawn)	u	-13%	20%	13%	24	x
CCCNC(=O)CS(=O)(=O)Cc1nc(-c2ccccc2C)oc1C	5%	-23%	1%	-6%	6	13%
COC(=O)c1ccccc1-c1cc(C)cc2c1OC(CNC(=O)c1occc1C)C2 (stereo not drawn)	12µM*	16µM*	x	x	x	x
N#CC1=C(N)Oc2n[nH]c(-c3cccs3)c2C1C1C=CCCC1 (stereo not drawn)	-20%	-16%	3%	-16%	-94*	14%
CCc1ccccc1NC(=O)c1cn(C)c(=O)c2ccccc12	-9%	-19%	x	x	x	x
COc1cccc(CNS(=O)(=O)c2c(C)[nH]c(C)c2C(=O)N2CCCCC2)c1	u	26µM*	14%	1%	-17	9%
O=C(Cc1ccccc1F)Nc1ccc(S(=O)(=O)N2CCCC2)cc1	1%	u	4%	9%	-51*	1%
Cc1cc(OC2CCCCC2)nc(NCc2ccccc2)n1	5%	4%	16%	18%	x	-14%
